Measured values as given in PubChem BioAssay (NCATS).
Inconclusive results are not listed. Entries that show only a call come without a potency. Activity calls are given as the source filed them. Calls follow the shape of the dose curve; as a rule, active = well fitted curve in the direction sought with a large enough effect; inconclusive = small, poorly fitted or top-dose-only effect, or another doubt; inactive = no such curve, though single readings can be large; an effect the other way counts as inactive or inconclusive. Residues, ends and D or L forms follow the SMILES beside them. *: point of attachment. Cbz = O=C(OCc1ccccc1)*

Tests used:
[1] = molecular target: Arylsulfatase A (Homo sapiens) (UniProt P15289); assay: qHTS screen for enhancers of Arylsulfatase A (ASA1): LOPAC Validation Assay (AID 720538)
Method in brief: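 First, ASA-I179S fibroblasts from an MLD patient adhered for 6 hrs. Next, compounds were added for 48h. Then pNCS substrate (0.5mM final) with lysis buffer reacted 14h at room temperature before NaOH stop and fluorescence measurement.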

[2] = qHTS for compounds that reverse cellular toxicity of Amyloid beta (A-beta) peptide in yeast: LOPAC Validation Assay (AID 720559)
Method in brief: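 Activity is expressed relative to DMSO and an equimolar ferric chloride/clioquinol mix. Compounds were pinned into medium with A-beta-expressing yeast, grown 48 hr at 30 C, then read by absorbance at 600 nm.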

[3] = qHTS for Activators of Parkin Expression: LOPAC Validation Assay (NLuc Reporter) (AID 720572)
Method in brief: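 Neuronal cells with a Parkin promoter-driven FLuc/NLuc coincidence reporter were treated 24 h at 37 C in 7-point dose response (LOPAC). NLuc luminescence read after FLuc; signals normalized to DMSO and positive control (100%).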

[4] = qHTS for Activators of Parkin Expression: LOPAC Validation Assay (FLuc Reporter) (AID 720573)
Method in brief: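 A neuronal cell line harbouring FLuc and NLuc reporters behind the Parkin promoter was exposed to compounds for 24 h. Firefly luciferase signal, measured after 10 min with detection reagent, was scaled to DMSO and positive-control wells.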

Chain of Arylsulfatase A (Homo sapiens) (P15289 whole entry, looked up): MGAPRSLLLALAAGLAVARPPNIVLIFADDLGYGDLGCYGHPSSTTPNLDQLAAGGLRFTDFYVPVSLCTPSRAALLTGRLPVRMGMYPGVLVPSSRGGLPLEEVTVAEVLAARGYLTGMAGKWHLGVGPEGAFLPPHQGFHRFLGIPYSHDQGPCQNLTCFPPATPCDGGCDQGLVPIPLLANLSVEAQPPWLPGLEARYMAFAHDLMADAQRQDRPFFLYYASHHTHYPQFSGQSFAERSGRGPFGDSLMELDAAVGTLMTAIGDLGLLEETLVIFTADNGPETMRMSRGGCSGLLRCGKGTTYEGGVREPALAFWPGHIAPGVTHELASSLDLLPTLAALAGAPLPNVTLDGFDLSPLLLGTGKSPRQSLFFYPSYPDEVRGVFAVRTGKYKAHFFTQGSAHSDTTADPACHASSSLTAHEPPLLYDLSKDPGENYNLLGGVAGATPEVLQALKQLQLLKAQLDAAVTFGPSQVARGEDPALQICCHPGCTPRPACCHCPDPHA

Row | SMILES | Potency [1] | outcome [2] | Potency [3] | Potency [4]
1 | CN1C2CCC1CC(OC(c1ccccc1)c1ccccc1)C2 (stereo unspecified) | inactive | inactive | inactive | inactive
2 | CC(=O)NCCc1c[nH]c2ccc(O)cc12 | inactive | inactive | inactive | inactive
3 | CC(C)NC[C@H](O)COc1ccc(CC(N)=O)cc1 | inactive | inactive | inactive | inactive
4 | O=C(O)C1CN(CCCP(=O)(O)O)CCN1 (stereo unspecified) | inactive | inactive | – | inactive
5 | O=c1oc(Cl)c(Cl)c2ccccc12 | inactive | – | inactive | –
6 | NC1C=CC=C(C(=O)O)C1 (stereo unspecified) | inactive | – | inactive | –
7 | CCCCCCCCCCCCCCCCCCOC[C@H](COP(=O)([O-])OCC[N+](C)(C)C)OC | inactive | – | inactive | –
8 | Cc1nc2n(c(=O)c1CCN1CCC(c3noc4cc(F)ccc34)CC1)CCCC2O (stereo unspecified) | inactive | – | – | inactive
9 | CC(C)[C@H](NC(=O)OCc1ccccc1)C(=O)N[C@H](C=O)Cc1ccccc1 (Cbz-Val-Phe-aldehyde) | inactive | – | inactive | inactive
10 | CC(=O)N[C@@H](Cc1c[nH]c2ccccc12)C(=O)OCc1cc(C(F)(F)F)cc(C(F)(F)F)c1 | inactive | – | inactive | –
11 | C=CC[C@H](N)C(=O)O | inactive | inactive | – | inactive
12 | CCCn1c(=O)c2c(ncn2C)n(CCC)c1=O | inactive | – | inactive | –
13 | CCCCC[C@H](CC(=O)NO)C(=O)N[C@H](C(=O)N1CCC[C@H]1CO)C(C)C | inactive | – | – | inactive
14 | CC(=O)SC1CC2=CC(=O)CC[C@]2(C)C2CC[C@@]3(C)C(CC[C@@]34CCC(=O)O4)C12 (stereo partly specified) | – | inactive | – | –
15 | CCCOC(=O)c1c(-c2ccccc2)nc(CC)c(C(=O)SCC)c1CCC | inactive | – | inactive | inactive
16 | CCCCOc1cc(CC2CNC(=O)N2)ccc1OC (stereo unspecified) | inactive | – | inactive | –
17 | Clc1nccc2c1ccc1ccccc12 | inactive | – | inactive | inactive
18 | CC(C)(C)c1cc(/C=C(\C#N)C(N)=S)cc(C(C)(C)C)c1O | inactive | – | – | inactive
19 | CSc1nc(N)c2ncn([C@@H]3O[C@H](COP(=O)(O)OP(=O)(O)O)C(O)[C@H]3O)c2n1 (stereo partly specified) | inactive | – | inactive | inactive
20 | CO/N=C(\C(=O)N[C@@H]1C(=O)N2C(C(=O)O)=C(CSc3nc(=O)c(O)nn3C)CSC12)c1csc(N)n1 (stereo partly specified) | inactive | – | inactive | inactive
21 | CCCCCC(O)CCCC(=O)O (stereo unspecified) | inactive | – | – | inactive
22 | O=C(O)Cc1ccc(O)c(O)c1 | inactive | – | inactive | inactive
23 | COc1cc(CC(=O)O)ccc1O | inactive | – | inactive | inactive
24 | N=C(N)c1ccc(N)cc1 | inactive | – | inactive | inactive
25 | O=c1onc2cnc3ccccc3n12 | inactive | – | inactive | inactive
26 | O=C(N[C@@H](Cc1ccccc1)C(=O)CCl)OCc1ccccc1 | inactive | inactive | – | inactive
27 | NCCCNCCCCNCCCN | inactive | – | inactive | inactive

Row | SMILES | Potency [1] | outcome [2] | Potency [3] | Potency [4]
28 | N[C@H](C(=O)O)[C@H](O)C(=O)O | inactive | – | inactive | inactive
29 | CC(=O)/C(C)=N/O | inactive | – | inactive | inactive
30 | S=C(S)N1CCCC1 | inactive | – | inactive | inactive
31 | CC1CCN=C(N)S1 (stereo unspecified) | inactive | – | – | inactive
32 | CC(O)C(O)[C@H]1CNc2nc(N)[nH]c(=O)c2N1 (stereo partly specified) | inactive | – | inactive | inactive
33 | C=CCN1CCc2cc(O)c(O)cc2C(c2ccccc2)C1 (stereo unspecified) | inactive | – | inactive | –
34 | OCC1NCC(O)C(O)C1O (stereo unspecified) | inactive | – | inactive | inactive
35 | CCCn1c(=O)c(C)cn2nc(N)nc12 | inactive | – | – | inactive
36 | O=c1[nH]c(=S)[nH]c(-c2ccccc2)c1Cc1c(O)ccc2ccccc12 | inactive | inactive | – | inactive
37 | N#CC(=C(\N)Sc1ccccc1N)/C(C#N)=C(/N)Sc1ccccc1N | inactive | – | – | inactive
38 | CCCCCCC/C=C\CCCCCCCCC(=O)O | inactive | inactive | – | inactive
39 | CC1=C(C(=O)O)N2C(=O)[C@@H](NC(=O)C(N)C3=CCC=CC3)[C@H]2SC1 (stereo partly specified) | inactive | – | inactive | inactive
40 | NOCC(=O)O | inactive | – | inactive | –
41 | c1ccc(C(NCc2cccnc2)(c2ccccc2)c2ccccc2)cc1 | inactive | – | inactive | inactive
42 | Oc1ccc(Cn2cc[nH]c2=S)cc1 | inactive | inactive | – | inactive
43 | O=C(O)CCC/C=C\C[C@@H]1[C@@H](/C=C/[C@H](O)C2Cc3ccccc3C2)[C@@H](F)C[C@@H]1O | – | inactive | – | –
44 | NC(=O)CC[C@H](N)C(=O)O | – | inactive | inactive | inactive
45 | N#C/C(=C\c1ccc(O)c(O)c1)C(=O)NCCc1ccccc1 | – | inactive | inactive | inactive
46 | Cn1c(=O)c2c(nc(/C=C/c3cccc(Cl)c3)n2C)n(C)c1=O | – | inactive | inactive | inactive
47 | NC[C@@H]1O[C@H](c2ccccc2)Cc2c1ccc(O)c2O | – | inactive | inactive | inactive
48 | N#Cc1cc([N+](=O)[O-])c2sc(C(N)=O)[n+]([O-])c2c1 | – | inactive | inactive | inactive
49 | CC[N+](CC)(CC)CC(=O)Nc1c(C)cccc1C | – | inactive | inactive | inactive
50 | COc1ccc(-c2cc3ncc(C)n3c(Nc3ncccc3C(N)=O)n2)cc1OC | – | inactive | inactive | inactive
51 | O=C(O)C1=CC(=C(c2ccc(O)c(C(=O)O)c2)c2ccc(O)c(C(=O)O)c2)C=CC1=O | – | inactive | inactive | inactive
52 | O=[N+]([O-])c1cccc2cn[nH]c12 | – | inactive | inactive | inactive
53 | CCN(c1nc(N)c(C(=O)N=C(N)N)nc1Cl)C(C)C | – | inactive | inactive | inactive
54 | NCC(O)(CS(=O)(=O)O)c1ccc(Cl)cc1 (stereo unspecified) | – | inactive | inactive | inactive
